Test results: patent US20100081621, “Crystal structure of the catalytic domain of the viral restriction factor APOBEC3G” (published 2010)

These sequences were tested against APOBEC3G R313E/R320D (Homo sapiens, UniProt Q9HC16 Q9HC16:1-384, R313E,R320D) (assay: FP; 5 mM MgCl2, 37 C). Settings: tags: Sf9, pAcG2T; label: internal fluorescein-dT; ssDNA; [15 (fluorescein-dT)].
Protocol: Apo3G-DNA binding were monitored by changes in steady state fluorescence depolarization (rotational anisotropy). Reaction mixtures (70 μl), containing an F-labeled DNA ([…]) in buffer (50 mM HEPES, pH 7.3, 1 mM DTT and 5 mM MgCl₂) and varying concentration of 0 to 500 nM Apo3G, were incubated at 37° C. The sequence of the ssDNA is: tta gat gag tgt aa(FdT) gtg ata tat gtg tat. Rotational anisotropy was measured as described previously (Chelico et al., 2006). The fraction of DNA bound to protein was determined as described previously (Bertram et al., 2004).

APOBEC3G R313E/R320D, sequence (Q9HC16 whole entry R313E/R320D, one chain of several): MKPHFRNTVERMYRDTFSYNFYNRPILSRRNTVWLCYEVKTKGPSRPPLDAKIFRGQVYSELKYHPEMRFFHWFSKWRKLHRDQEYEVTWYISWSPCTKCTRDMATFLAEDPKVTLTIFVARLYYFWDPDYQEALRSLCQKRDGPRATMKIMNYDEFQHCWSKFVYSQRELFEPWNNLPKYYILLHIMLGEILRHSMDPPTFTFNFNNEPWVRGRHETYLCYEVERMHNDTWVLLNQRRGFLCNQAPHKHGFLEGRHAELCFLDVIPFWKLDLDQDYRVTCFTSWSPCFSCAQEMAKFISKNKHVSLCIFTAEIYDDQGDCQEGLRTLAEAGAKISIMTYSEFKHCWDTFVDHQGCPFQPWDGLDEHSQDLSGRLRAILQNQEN

Sequence | binding signal
TTAGATGAGTGTAATGTGATATATGTGTAT | 77 % of wt
